Test [1] is described as follows: qHTS assay to identify small molecule agonists of the TGF-beta/Smad signaling pathway - cell viability counter screen (AID 1346829). Note: top concentration of the series differs between compounds; nearly all actives have a fitted effect of over 45% in size. Summed up:
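Same-well cytotoxicity: CellTiter-Glo added after the 2 hr room-temperature beta-lactamase substrate step, luminescence measured 30 min later; cells had 5 hr of compound at 37 C.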
A general note: Quantitative high-throughput screening tests each substance at several concentrations.

Test [2] in a line: qHTS assay to identify small molecule agonists of the TGF-beta/Smad signaling pathway (AID 1346859; active = well fitted activation curve with a large enough effect in the signal ratio in the repeat runs, not every such curve was filed as active; the % refers to the signal ratio; note: series mostly up to about 77 µM). The method in brief:
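HEK 293T cells stably carrying a beta-lactamase reporter driven by the Smad binding element were seeded overnight, exposed to DMSO-dissolved compounds for 5 hr at 37 C, 5% CO2, then loaded with FRET substrate for 2 hr at room temperature.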

Test [3] addresses Thyrotropin-releasing hormone receptor (Homo sapiens) (UniProt P34981). Nature of the test: qHTS assay to identify small molecule antagonists of the thyrotropin-releasing hormone receptor (TRHR) signaling pathway (AID 1346877; active = well fitted inhibition curve with a large enough effect in the repeat runs, not every such curve was filed as active; note: series mostly up to about 51 µM). Summed up:
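Antagonism is measured as suppression of the calcium response to 1 nM TRH in TRHR-HEK293 cells that have been dye-loaded for 2 h at 37 °C after overnight plating. Each compound is tested at 15 concentrations in triplicate.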

Test [4] shares this target. Nature of the test: qHTS assay to identify small molecule agonists of the thyrotropin-releasing hormone receptor (TRHR) signaling pathway (AID 1346891; calls by dose curve; note: series mostly up to about 58 µM). Summed up: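 TRHR-expressing HEK293 cells were plated 18 h at 37 °C/5% CO2, loaded with calcium dye 2 h at 37 °C, then given compound in DMSO; fluorescence was read kinetically for 3 min at 1 s intervals.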
A short description of test [5]: Human pregnane X receptor (PXR) small molecule agonists, qHTS cell viability counter screen (AID 1346977). Note: nearly all actives have a fitted effect of over 50% in size. Summed up: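 PXR-Luc HepG2 cells in medium with 5% charcoal-stripped FBS were pre-incubated 5hr, then exposed to compounds for 24hr at 37C. Viability was read in the same wells by CellTiter-Fluor fluorescence, reagent added after 23hr with a 1hr incubation.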

A short description of test [6]: Caspase-3/7 induction in HepG2 cells by small molecules, qHTS assay (AID 1346978). Note: nearly all actives have a fitted effect of over 15% in size. The method in brief: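 Wild-type HepG2 cells (2,000/well) were settled 5 h at 37 C, 5% CO2, then exposed to compounds in DMSO for 17 h. Caspase-3/7 activity was read by luminescence 30 min after adding Caspase-Glo 3/7 reagent at room temperature.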
Test [7] can be described thus: Caspase-3/7 induction in CHO-K1 cells by small molecules, qHTS cell viability counter screen (AID 1346979). Note: nearly all actives have a fitted effect of over 35% in size. Summed up:
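Wild-type CHO-K1 cells were seeded at 1,500 per well, rested 5hr at 37 C, then exposed to compounds in DMSO. After 16hr, CellTiter-Fluor reagent was added and fluorescence read 1hr later as the viability measure.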

Test [8] is described as follows: Caspase-3/7 induction in CHO-K1 cells by small molecules, qHTS assay (AID 1346980). Note: nearly all actives have a fitted effect of over 15% in size. Summed up: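 Wild-type cells were seeded at 1,500 per well and settled 5 hr at 37 C, 5% CO2, then exposed to DMSO-dissolved compounds for 17 hr. Caspase-Glo 3/7 reagent was added, and luminescence was read after 30min at room temperature.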
Test [9] can be described thus: Caspase-3/7 induction in HepG2 cells by small molecules, qHTS cell viability counter screen (AID 1346981). Note: series mostly up to about 92 µM; nearly all actives have a fitted effect of over 30% in size. Summed up:
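Cell viability is measured as a cytotoxicity counter screen alongside the Caspase-Glo 3/7 readout in identical wells. Wild-type HepG2 cells are treated with test compounds for 16 hr at 37 C before CellTiter-Fluor addition and a 1-hr incubation.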

For test [10], the target named is Nuclear receptor subfamily 1 group I member 2 (Homo sapiens) (UniProt O75469). Briefly: Human pregnane X receptor (PXR) small molecule agonists, qHTS assay (AID 1346982). Note: nearly all actives have a fitted effect of over 35% in size. The method in brief: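 Cells: HepG2 stably carrying PXR-Luc. Medium held 5% charcoal-stripped FBS. Compounds in DMSO added after 5 hr plating, incubated 24 hr, then luminescence quantified with ONE-Glo.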
Sequence of Nuclear receptor subfamily 1 group I member 2 (Homo sapiens) (O75469 whole entry, looked up): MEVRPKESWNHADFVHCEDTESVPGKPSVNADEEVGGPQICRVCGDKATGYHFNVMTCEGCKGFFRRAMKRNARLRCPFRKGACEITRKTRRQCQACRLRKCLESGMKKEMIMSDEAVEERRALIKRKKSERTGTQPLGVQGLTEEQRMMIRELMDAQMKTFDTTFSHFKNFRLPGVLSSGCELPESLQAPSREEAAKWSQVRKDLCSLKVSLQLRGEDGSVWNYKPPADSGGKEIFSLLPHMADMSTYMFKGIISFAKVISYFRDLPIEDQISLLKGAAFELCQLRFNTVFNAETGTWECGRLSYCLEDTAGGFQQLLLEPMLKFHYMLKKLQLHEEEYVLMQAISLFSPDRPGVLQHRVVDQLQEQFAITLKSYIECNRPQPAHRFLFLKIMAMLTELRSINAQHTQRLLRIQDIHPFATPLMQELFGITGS

In test [11] the target is Cytochrome P450 2D6 (Homo sapiens) (UniProt P10635). Briefly: Cytochrome P450 Family 2 Subfamily D Member 6 (CYP2D6) small molecule antagonists: luciferase reporter qHTS assay (AID 1671196). Note: series mostly up to about 120 µM; nearly all actives have a fitted effect of over 50% in size. Summed up:
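Enzyme and proluciferin substrate were first combined with test chemical for 10 min at room temperature. Adding NADPH regeneration solution started a 1 h reaction, stopped with luciferin detection reagent and read by luminescence 20 min later.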

In test [12] the target is Cytochrome P450 2C9 (Homo sapiens) (UniProt P11712). Briefly: Cytochrome P450 Family 2 Subfamily C Member 9 (CYP2C9) small molecule antagonists: luciferase reporter qHTS assay (AID 1671198). Note: nearly all actives have a fitted effect of over 50% in size. Note: potency is the fitted concentration of half-maximal effect. The method in brief: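 CYP2C9 activity was measured with a P450-Glo proluciferin substrate. Enzyme–substrate mix was held with compound for 10 min at room temperature, then NADPH regeneration solution was added for 1 h at 37C. Luciferin product was read as luminescence.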
Sequence of Cytochrome P450 2C9 (Homo sapiens) (P11712 whole entry, looked up): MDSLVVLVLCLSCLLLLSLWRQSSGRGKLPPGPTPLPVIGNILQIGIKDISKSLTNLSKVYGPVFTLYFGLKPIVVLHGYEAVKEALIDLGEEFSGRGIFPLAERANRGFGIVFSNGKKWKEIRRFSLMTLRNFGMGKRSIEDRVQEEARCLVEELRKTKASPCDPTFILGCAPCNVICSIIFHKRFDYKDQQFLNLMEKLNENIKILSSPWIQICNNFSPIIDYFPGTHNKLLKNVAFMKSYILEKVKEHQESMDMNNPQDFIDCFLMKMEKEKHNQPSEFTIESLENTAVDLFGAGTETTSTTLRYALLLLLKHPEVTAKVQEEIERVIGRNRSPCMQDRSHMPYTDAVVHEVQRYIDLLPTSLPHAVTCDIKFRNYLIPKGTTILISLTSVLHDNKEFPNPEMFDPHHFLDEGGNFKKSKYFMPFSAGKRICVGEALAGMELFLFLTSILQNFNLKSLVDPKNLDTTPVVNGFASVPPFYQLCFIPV
On the technique in general: Reporter assays use an easily measured gene product as a stand-in for the process of interest.

The target in test [13] is Cytochrome P450 1A2 (Homo sapiens) (UniProt P05177). Briefly: Cytochrome P450 Family 1 Subfamily A Member 2 (CYP1A2) small molecule antagonists: luciferase reporter qHTS assay (AID 1671199). Note: nearly all actives have a fitted effect of over 50% in size. Note: potency is the fitted concentration of half-maximal effect. The method in brief:
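Compounds were incubated with CYP1A2 and a luminogenic proluciferin substrate for 10 min at room temperature before the reaction was started with NADPH regeneration solution. After 1 h, detection reagent was added and light output, proportional to CYP activity, was recorded.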

Test [14] concerns the target Voltage-gated inwardly rectifying potassium channel KCNH2 (Homo sapiens) (UniProt Q12809). Briefly: Human Ether-a-go-go-Related Gene (hERG) channel small molecule antagonists: fluorescence cell-based qHTS assay (AID 1671200). Summed up: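 U2OS cells expressing the channel were plated at 1000 cells/well, incubated overnight at 37 C, then loaded with FluxOR II thallium-sensitive dye for 1 h at room temperature in the dark, with a further 10 min at room temperature before stimulation.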

The target of test [15] is Cytochrome P450 3A4 (Homo sapiens) (UniProt P08684). Briefly: Cytochrome P450 Family 3 Subfamily A Member 4 (CYP3A4) small molecule antagonists: luciferase reporter qHTS assay (AID 1671201). Summed up:
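P450-Glo CYP3A4 system with proluciferin substrate; compounds preincubated 10 min RT with enzyme-substrate mix, then NADPH regeneration added for 1 h RT. Detection reagent 20 min, luminescence read as relative luminescence units.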

The target in test [16] is Cytochrome P450 2C19 (Homo sapiens) (UniProt P33261). Nature of the test: Cytochrome P450 Family 2 Subfamily C Member 19 (CYP2C19) small molecule antagonists: luciferase reporter qHTS assay (AID 1671197). Note: nearly all actives have a fitted effect of over 65% in size. Note: potency is the fitted concentration of half-maximal effect. The method in brief:
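Quantitative high-throughput screen of the Tox21 library using CYP2C19 with proluciferin substrate. Reaction: NADPH regeneration, 37C, 1 h, after 10 min compound preincubation at room temperature. Readout: luminescence.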

SMILES strings stand for the structures. Values without a mark were called inactive. Inconclusive results are not listed. Active and inactive are the calls of the source. Unless noted, calls come from the whole dose curve; as a rule, active = well fitted curve in the direction sought with a large enough effect in the repeat runs; inconclusive = weak or mixed curves; inactive = no such curve, though single readings can be large; an effect the other way counts as inactive or inconclusive.

Sequence of Cytochrome P450 2C19 (Homo sapiens) (P33261 whole entry, looked up): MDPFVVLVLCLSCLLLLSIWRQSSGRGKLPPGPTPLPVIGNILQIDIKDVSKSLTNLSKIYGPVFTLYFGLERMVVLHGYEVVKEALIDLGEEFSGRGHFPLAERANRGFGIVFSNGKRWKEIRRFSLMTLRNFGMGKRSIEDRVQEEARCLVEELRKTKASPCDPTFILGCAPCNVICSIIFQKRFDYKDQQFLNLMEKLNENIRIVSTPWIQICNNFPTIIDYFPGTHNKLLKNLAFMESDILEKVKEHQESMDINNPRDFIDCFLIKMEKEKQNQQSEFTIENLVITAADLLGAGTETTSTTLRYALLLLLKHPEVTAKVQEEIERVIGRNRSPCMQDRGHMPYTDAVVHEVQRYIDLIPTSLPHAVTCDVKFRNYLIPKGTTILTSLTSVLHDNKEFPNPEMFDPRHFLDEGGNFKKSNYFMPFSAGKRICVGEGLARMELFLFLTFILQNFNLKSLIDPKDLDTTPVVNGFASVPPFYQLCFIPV
Sequence of Thyrotropin-releasing hormone receptor (Homo sapiens) (P34981 whole entry, looked up): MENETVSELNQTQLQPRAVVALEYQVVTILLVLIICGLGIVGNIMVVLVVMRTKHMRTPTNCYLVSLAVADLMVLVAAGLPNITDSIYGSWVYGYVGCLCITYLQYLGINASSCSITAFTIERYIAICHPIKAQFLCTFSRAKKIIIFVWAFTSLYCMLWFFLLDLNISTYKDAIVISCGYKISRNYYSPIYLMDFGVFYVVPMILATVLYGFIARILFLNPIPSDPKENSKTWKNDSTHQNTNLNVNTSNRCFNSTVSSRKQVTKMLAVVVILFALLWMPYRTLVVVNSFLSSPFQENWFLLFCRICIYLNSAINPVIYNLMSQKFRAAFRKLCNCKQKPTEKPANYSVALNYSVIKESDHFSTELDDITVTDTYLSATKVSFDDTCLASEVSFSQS
Sequence of Cytochrome P450 2D6 (Homo sapiens) (P10635 whole entry, looked up): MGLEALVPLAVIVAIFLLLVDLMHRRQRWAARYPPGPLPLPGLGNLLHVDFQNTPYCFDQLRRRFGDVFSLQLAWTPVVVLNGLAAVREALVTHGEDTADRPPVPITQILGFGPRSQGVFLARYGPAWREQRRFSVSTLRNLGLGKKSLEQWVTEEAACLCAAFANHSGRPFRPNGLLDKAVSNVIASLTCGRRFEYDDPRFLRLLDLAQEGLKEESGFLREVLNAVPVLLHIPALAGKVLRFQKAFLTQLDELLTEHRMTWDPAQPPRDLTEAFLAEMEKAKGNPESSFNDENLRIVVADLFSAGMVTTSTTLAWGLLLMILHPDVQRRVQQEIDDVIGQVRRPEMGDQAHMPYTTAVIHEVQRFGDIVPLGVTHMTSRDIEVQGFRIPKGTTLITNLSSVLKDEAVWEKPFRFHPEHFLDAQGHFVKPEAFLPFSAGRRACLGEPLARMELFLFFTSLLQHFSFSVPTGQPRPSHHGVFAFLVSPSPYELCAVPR
Sequence of Voltage-gated inwardly rectifying potassium channel KCNH2 (Homo sapiens) (Q12809 whole entry, looked up): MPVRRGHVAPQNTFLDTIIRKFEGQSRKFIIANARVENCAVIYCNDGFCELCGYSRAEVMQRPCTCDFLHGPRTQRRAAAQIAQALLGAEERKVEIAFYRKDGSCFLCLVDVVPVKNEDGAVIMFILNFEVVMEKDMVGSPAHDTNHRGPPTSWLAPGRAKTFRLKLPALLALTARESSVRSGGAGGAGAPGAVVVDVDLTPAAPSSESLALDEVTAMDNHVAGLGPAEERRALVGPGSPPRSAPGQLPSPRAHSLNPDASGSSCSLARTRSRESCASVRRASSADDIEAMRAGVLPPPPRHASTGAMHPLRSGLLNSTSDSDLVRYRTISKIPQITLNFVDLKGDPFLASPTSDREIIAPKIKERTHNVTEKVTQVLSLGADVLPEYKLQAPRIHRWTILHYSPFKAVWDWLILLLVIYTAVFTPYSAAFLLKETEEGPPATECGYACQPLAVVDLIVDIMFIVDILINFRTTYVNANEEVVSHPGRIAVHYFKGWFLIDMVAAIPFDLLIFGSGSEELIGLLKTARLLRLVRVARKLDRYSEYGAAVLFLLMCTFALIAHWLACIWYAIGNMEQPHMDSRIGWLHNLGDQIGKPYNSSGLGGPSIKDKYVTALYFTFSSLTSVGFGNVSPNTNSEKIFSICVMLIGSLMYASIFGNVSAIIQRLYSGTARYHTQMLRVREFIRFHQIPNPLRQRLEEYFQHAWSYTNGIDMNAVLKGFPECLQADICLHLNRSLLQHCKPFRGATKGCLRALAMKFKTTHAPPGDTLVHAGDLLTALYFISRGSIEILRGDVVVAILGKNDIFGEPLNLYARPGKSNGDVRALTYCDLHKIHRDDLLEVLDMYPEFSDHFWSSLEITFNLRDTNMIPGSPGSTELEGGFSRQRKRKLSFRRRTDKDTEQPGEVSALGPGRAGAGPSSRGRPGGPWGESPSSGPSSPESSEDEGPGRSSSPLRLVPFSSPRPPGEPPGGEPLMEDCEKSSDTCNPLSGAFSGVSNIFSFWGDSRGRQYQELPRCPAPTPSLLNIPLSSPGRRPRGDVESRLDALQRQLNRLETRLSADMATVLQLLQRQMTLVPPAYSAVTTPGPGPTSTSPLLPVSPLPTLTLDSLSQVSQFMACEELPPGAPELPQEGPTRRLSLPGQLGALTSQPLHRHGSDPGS
Sequence of Cytochrome P450 3A4 (Homo sapiens) (P08684 whole entry, looked up): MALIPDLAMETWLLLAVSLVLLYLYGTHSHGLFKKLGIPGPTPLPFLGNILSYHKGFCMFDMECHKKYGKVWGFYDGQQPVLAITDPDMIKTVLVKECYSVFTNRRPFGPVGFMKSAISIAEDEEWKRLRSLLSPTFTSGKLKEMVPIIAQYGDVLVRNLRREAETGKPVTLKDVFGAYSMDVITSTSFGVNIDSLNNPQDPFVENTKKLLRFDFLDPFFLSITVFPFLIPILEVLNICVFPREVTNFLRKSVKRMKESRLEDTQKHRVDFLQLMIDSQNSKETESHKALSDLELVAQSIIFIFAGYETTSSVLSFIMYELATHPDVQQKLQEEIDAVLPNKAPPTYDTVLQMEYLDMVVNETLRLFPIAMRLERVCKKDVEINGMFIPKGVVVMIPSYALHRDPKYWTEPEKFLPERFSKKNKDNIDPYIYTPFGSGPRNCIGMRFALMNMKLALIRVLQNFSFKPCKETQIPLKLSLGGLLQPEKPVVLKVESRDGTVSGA
Sequence of Cytochrome P450 1A2 (Homo sapiens) (P05177 whole entry, looked up): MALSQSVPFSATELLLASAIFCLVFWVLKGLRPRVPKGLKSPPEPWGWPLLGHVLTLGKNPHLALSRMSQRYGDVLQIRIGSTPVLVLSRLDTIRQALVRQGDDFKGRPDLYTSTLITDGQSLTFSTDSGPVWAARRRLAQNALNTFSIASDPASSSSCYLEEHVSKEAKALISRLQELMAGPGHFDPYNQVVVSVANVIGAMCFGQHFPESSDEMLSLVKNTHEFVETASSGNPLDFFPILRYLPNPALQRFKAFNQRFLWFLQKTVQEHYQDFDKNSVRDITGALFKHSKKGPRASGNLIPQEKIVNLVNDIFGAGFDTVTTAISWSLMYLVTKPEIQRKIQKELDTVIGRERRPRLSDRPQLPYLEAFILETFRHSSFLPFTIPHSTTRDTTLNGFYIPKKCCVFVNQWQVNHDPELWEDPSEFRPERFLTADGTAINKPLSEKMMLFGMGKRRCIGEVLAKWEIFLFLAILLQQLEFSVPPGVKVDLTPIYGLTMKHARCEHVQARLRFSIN

On to `CC(=O)Nc1ccc(C)cc1`, for which the result in [1], in [2], in [3], in [4], in [6] and in test [8] was inactive. Further, the Potency entry in [5], in test [7], in test [9], in test [10], in [11] and in test [12] was “inactive” in each case. The Potency result in [14] and in [15] was “inactive” throughout. Also, the Potency in test [13] is 39.6 µM (active).

For `Cc1ccccc1C(=O)N1CC/C(=N\OS(=O)(=O)O)c2ccc(Cl)cc21`, the result in test [1], in test [2], in test [3], in test [4], in test [6] and in [8] was inactive. Also, the Potency entry in [5], in test [7], in test [9], in [11], in test [13] and in test [14] was “inactive” in each case. In [12], the Potency is 4.36 µM (active).

For `CCOC(=O)CC#N`, the result in test [1], in test [2], in [3], in test [4], in [6] and in [8] was inactive. Besides, the Potency result in test [5], in test [7], in test [9], in test [10], in test [14] and in test [15] was “inactive” in each case. In addition, the Potency in test [16] was 39.5 µM (active).

In the case of `Cc1ccccc1OCC1CO1` (stereo not given), the result in test [1], in test [2], in test [3], in test [4], in test [6] and in [8] was inactive. For the same molecule, the Potency entry in test [5], in [7], in [9], in [11], in [12] and in test [13] was “inactive” each time. Besides, the Potency entry in [14] and in test [15] was “inactive” each time.

For `C=COCCOCCOC=C`, the molecule was called inactive in test [1], in [2], in test [3], in test [4], in [6] and in test [8]. Besides, the Potency result in test [5], in [7], in test [9], in test [10], in test [16] and in test [12] was “inactive” each time. Also, the Potency entry in test [14] and in test [15] was “inactive” in each case.

As to `O=C(COCCOCCOCC(=O)Nc1c(I)cc(I)c(C(=O)O)c1I)Nc1c(I)cc(I)c(C(=O)O)c1I`, the call in test [1], in test [2], in test [3], in test [4], in [6] and in [8] was inactive. Further, the Potency result in test [5], in test [7], in [9], in test [10], in test [13] and in [14] was “inactive” throughout. Also, the Potency in [16] was 34.7 µM (active).

Take `O=C(c1ccc2c(c1)C(=O)OC2=O)c1ccc2c(c1)C(=O)OC2=O`: the outcome in test [1], in test [2], in test [3], in test [4], in [6] and in [8] was inactive. Also, the Potency entry in test [5], in test [7], in test [10], in [11], in [16] and in test [14] was “inactive” in each case. Besides, in [15], the Potency result was “inactive”.
